{
  "source": "PubChem BioAssay (NCI)",
  "note": "This is part of a sample that, as a whole, favours compounds with a hit. Of some 83,000 tested, about 20% had one in any assay.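 48-hour exposure, single concentration, 96-well plates; percent growth endpoint where 0 means no net growth. Active: below 10.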 Calls of active or inactive are those of the source.",
  "data": [
    {"system": "HL-60(TB) leukemia", "experiment": "NCI-60 one-dose screen, 48 h (100 = growth as untreated, 0 = no growth, -100 = all killed)", "conditions": "10 µM unless noted", "values": [
      {"smiles": "Nc1nc(-c2ccccc2Br)nn1-c1nc2ccccc2s1", "growth": "99.3% (inactive)"},
      {"smiles": "COC(=O)c1ccc2[nH]c(O)c(C(=Nc3ccc(N(C)C(=O)CN4CCN(C)CC4)cc3)c3cccc(OC)c3)c2c1", "growth": "-35.9% (active)"},
      {"smiles": "COc1cc(/C=N/NC(=O)Cn2c(C(C)C)nc3ccccc32)ccc1O", "growth": "85.2% (inactive)"},
      {"smiles": "Nc1nc2c(c3ncncc13)C(c1cccc(C(F)(F)F)c1)Cc1ncncc1-2", "note": "(stereo not given)", "growth": "10.7% (inactive)"},
      {"smiles": "CC/C(=C(\\c1ccc(O)cc1)c1ccc(OCCN(C)CCN(C)C(=O)CCCCC(=O)c2c(C)[nH]c(/C=C3\\N=C(c4ccc[nH]4)C=C3OC)c2C)cc1)c1ccccc1", "growth": "103% (inactive)"},
      {"smiles": "O=S(=O)(NCCNc1cc(-c2cn(-c3ccccc3)nc2-c2cccc(O)c2)ccn1)c1ccc(C(F)(F)F)cc1", "growth": "8.76% (active)"},
      {"smiles": "COc1cc(OC)c(/C=C/S(=O)(=O)Cc2ccc(OC)c(NCC(=O)O)c2)c(OC)c1", "growth": "-32% (active)"},
      {"smiles": "C[C@]12CC[C@@H]3c4ccc(OCC(=O)O)cc4CC[C@H]3[C@@H]1CCC2=O", "growth": "84.7% (inactive)"},
      {"smiles": "CC1(Cc2ccccc2)CC2=C(C(=O)O1)C(c1ccccc1)NC(=O)N2", "note": "(stereo not given)", "growth": "-25.1% (active)"},
      {"smiles": "CC1(C)C(=O)/C(=C\\c2cccnc2)C[C@]2(C)[C@H]3CC[C@@H]4[C@@H](C(=O)/C=C/c5ccncc5)CC[C@@]4(C)[C@]3(C)CC[C@@H]12", "growth": "-11% (active)"},
      {"smiles": "COc1ccc2c(c1)c(-c1ccc(-c3cn(C)c4ccc(OC)cc34)[nH]1)cn2C", "growth": "-24.7% (active)"},
      {"smiles": "CC[C@H](C)[C@H](NC(=O)[C@@H](N)CCC(N)=O)C(=O)N[C@@H](Cc1ccc(O)cc1)C(=O)N[C@@H](CCCCN)C(=O)N[C@@H](CCCCN)C(=O)N[C@@H](Cc1ccc(O)cc1)C(=O)N[C@@H](CCCNC(=N)N)C(=O)N[C@H](C(=O)N[C@@H](Cc1c[nH]c2ccccc12)C(=O)N[C@@H](Cc1ccc(O)cc1)C(=O)N[C@@H](CCCNC(=N)N)C(=O)N[C@@H](CCCCN)C(=O)N[C@@H](C)C(=O)N[C@@H](Cc1c[nH]c2ccccc12)C(=O)N[C@@H](CCCCN)C(=O)N[C@H](C(=O)N[C@@H](CC(C)C)C(=O)NCC(=O)N[C@@H](CCCCN)C(=O)N[C@H](C(N)=O)C(C)C)C(C)C)[C@@H](C)O", "growth": "13.9% (inactive)"},
      {"smiles": "CCCCCCCCCCN1CCC(N2CCCCC2)CC1", "growth": "-57.7% (active)"},
      {"smiles": "NC1=CC(=O)C(=O)c2cccnc21", "growth": "106% (inactive)"},
      {"smiles": "CC(C)CN(C(=O)c1ccc(Cl)cc1)c1c(N)n(CC(C)C)c(=O)[nH]c1=O", "growth": "90.8% (inactive)"},
      {"smiles": "O=C1CCC23OC(C(O)c4ccccc4N12)C1C(Br)=NOC13", "note": "(stereo not given)", "growth": "96% (inactive)"},
      {"smiles": "COC1CCC(N2C(=O)CNc3ncc(-c4ccc(C(C)(C)O)nc4)nc32)CC1", "note": "(stereo not given)", "growth": "11.2% (inactive)"},
      {"smiles": "Oc1ccc(CCC2CCCC(CCc3ccc(OCCF)cc3)N2)cc1", "note": "(stereo not given)", "growth": "82% (inactive)"},
      {"smiles": "Cn1cnc([N+](=O)[O-])c1/C=C1\\Oc2ccc(Cl)cc2C1=O", "growth": "60% (inactive)"},
      {"smiles": "CN(C)C(CNc1oc(-c2cccc3ccccc23)nc1C#N)c1ccco1", "note": "(stereo not given)", "growth": "74.1% (inactive)"},
      {"smiles": "COc1ccc(C2=NN(C(=O)c3cc(OC)c(OC)c(OC)c3)C(c3ccc(N(C)C)cc3)C2)cc1", "note": "(stereo not given)", "growth": "-18.4% (active)"},
      {"smiles": "COc1cc(/C=C\\c2cc(OC)c(OC)c(OC)c2)cc(NS(=O)(=O)c2ccc(Cl)cc2)c1OC", "growth": "-31% (active)"},
      {"smiles": "COc1ccc(C/C(C)=C(/c2ccc(OCCN3CCCCCC3)cc2)c2ccc(OC(=O)NCc3ccccc3)cc2)cc1", "growth": "45% (inactive)"},
      {"smiles": "CCCCCN1C=C/C(=C\\C(=O)N(C)c2ccc(Oc3ccccc3)cc2)c2ccccc21", "growth": "66.9% (inactive)"},
      {"smiles": "CC[C@H](C)[C@H](NC(=O)[C@H](CCCCN)NC(=O)[C@H](CCCCN)NC(=O)[C@@H](NC(=O)[C@@H](NC(=O)[C@@H](N)Cc1cnc[nH]1)[C@@H](C)CC)[C@@H](C)CC)C(=O)N[C@@H](CCCNC(=N)N)C(=O)N[C@H](C(=O)N[C@@H](Cc1c[nH]c2ccccc12)C(=O)N[C@@H](Cc1ccc(O)cc1)C(=O)N[C@@H](CCCNC(=N)N)C(=O)N[C@@H](CCCCN)C(=O)N[C@@H](C)C(=O)N[C@@H](Cc1c[nH]c2ccccc12)C(=O)N[C@@H](Cc1cnc[nH]1)C(=O)N[C@H](C(=O)N[C@@H](CC(C)C)C(=O)NCC(=O)N[C@@H](CCCCN)C(=O)N[C@H](C(N)=O)C(C)C)C(C)C)[C@@H](C)O", "growth": "89.5% (inactive)"}
    ]}
  ]
}
